Values without a mark were called inactive. Results filed as inconclusive are left out. The source made the active and inactive calls. Calls follow the shape of the dose curve; as a rule, active = well fitted curve in the direction sought with a large enough effect; inconclusive = small, poorly fitted or top-dose-only effect, or another doubt; inactive = no such curve, though single readings can be large; an effect the other way counts as inactive or inconclusive.
Biological target: Cytochrome P450 3A4 (Homo sapiens) (UniProt P08684)
Sequence (P08684 whole entry, looked up): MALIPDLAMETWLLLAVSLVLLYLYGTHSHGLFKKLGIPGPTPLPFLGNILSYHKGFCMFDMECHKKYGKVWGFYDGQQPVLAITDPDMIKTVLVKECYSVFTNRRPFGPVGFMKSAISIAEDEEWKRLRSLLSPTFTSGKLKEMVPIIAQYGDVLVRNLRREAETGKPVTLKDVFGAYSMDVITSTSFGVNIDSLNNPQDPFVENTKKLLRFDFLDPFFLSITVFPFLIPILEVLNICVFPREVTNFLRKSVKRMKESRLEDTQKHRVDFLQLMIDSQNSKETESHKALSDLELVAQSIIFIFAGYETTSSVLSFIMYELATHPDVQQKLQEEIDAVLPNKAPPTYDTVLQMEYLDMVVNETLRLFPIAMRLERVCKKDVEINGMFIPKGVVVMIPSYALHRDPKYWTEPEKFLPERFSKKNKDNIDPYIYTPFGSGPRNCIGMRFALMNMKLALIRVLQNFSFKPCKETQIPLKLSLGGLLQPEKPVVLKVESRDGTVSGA
Test: qHTS Assay for Inhibitors and Substrates of Cytochrome P450 3A4 (AID 884); also: % is scaled to controls: 0 for no effect and ±100 for the full control effect; nearly all actives have a fitted effect of over 50% in size
Conditions: recombinant CYP3A4, Luciferin-PPXE luminescence; series mostly up to 57.1 µM; activity change, negative = inhibition: at the top concentration
Method in brief: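 20 nM human CYP3A4 with 25 uM Luciferin-PPXE (at KM) in 200 mM KPO4, preincubated 10 min with compound; NADPH regeneration started a 60 min RT reaction. Luciferin detected by luminescence, normalized to 57 uM ketoconazole as full inhibition.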

SMILES	activity change, negative = inhibition	Potency
CCCCCCCC/C=C\CCCCCCCC(=O)O	-13.8%	–
CC1=C2[C@@H]([C@H](C)CC[C@H]2/C=C(\C)C(=O)O)[C@H](O)C1	-6.76%	–
IC(I)I	-27.5%	–
Cc1ccccc1	–	inactive
O=CCCCC=O	-19.6%	–

Biological target: Cytochrome P450 3A4 (Homo sapiens) (UniProt P08684)
Test: qHTS Assay for Activators of Cytochrome P450 3A4 (AID 885); also: nearly all actives have a fitted effect of over 65% in size
Conditions: recombinant CYP3A4, Luciferin-PPXE luminescence, 60 min; series mostly up to 57.1 µM; activity change, positive = activation: at the top concentration
Method in brief: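 Steps: enzyme/substrate mix dispensed; compound added, 10 min RT; NADPH regeneration solution added, 60 min RT; luciferin detection buffer stops reaction; 20 min later luminescence measured.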

SMILES	activity change, positive = activation
CC(C(=O)O)c1ccc(N2Cc3ccccc3C2=O)cc1 (configuration not stated)	-33.9%
CC1=C(/C=C/C(C)=C/C=C/C(C)=C/CO)C(C)(C)CCC1	-50%
C[C@@H]1CCC2[C@@H](C)[C@@H](O)O[C@@H]3O[C@@]4(C)CC[C@@H]1[C@@]23OO4 (some centres not stated)	-34.7%
CCCCC/C=C\C/C=C\CCCCCCCC(=O)O	-38.6%
C=CCSSSCC=C	-37.6%
CCOc1ccc2c(c1)C(C)=CC(C)(C)N2	-46.7% [at 25.6 µM]

Biological target: Cytochrome P450 2D6 (Homo sapiens) (UniProt P10635)
Sequence (P10635 whole entry, looked up): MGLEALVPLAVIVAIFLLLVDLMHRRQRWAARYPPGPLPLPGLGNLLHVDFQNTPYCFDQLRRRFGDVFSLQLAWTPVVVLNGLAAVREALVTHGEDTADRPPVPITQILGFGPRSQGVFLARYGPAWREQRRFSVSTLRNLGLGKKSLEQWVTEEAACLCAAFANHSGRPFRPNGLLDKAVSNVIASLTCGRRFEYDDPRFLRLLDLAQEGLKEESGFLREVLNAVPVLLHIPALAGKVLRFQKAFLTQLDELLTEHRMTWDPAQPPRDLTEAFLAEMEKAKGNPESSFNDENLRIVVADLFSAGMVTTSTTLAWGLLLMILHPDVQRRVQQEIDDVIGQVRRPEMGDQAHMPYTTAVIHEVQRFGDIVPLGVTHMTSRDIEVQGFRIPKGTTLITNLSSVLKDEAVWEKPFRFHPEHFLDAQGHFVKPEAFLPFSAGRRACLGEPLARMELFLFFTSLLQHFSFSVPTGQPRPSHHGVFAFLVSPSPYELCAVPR
Test: qHTS Assay for Inhibitors and Substrates of Cytochrome P450 2D6 (AID 891); also: potency is read from the fitted curve at half-maximal effect; nearly all actives have a fitted effect of over 60% in size
Conditions: recombinant CYP2D6, luciferin-ME EGE luminescence; series mostly up to 57.1 µM; activity change, negative = inhibition: at the top concentration
Method in brief: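 Human CYP2D6 (5 nM) with 30 uM Luciferin-ME EGE (at Km) in 100 mM KPO4, compound preincubated 10 min, then NADPH regeneration system for 60 min at room temperature. Luciferin read by luminescence; normalized to 1.43 uM quinidine.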

SMILES	Potency
CN(C)CCCN1c2ccccc2C(C)(C)c2ccccc21	3.98 µM (active)
O=C1CSC2(CCN(CCCN3c4ccccc4Sc4ccc(Cl)cc43)CC2)N1	0.631 µM (active)
CC(C)N=c1cc2n(-c3ccc(Cl)cc3)c3ccccc3nc-2cc1Nc1ccc(Cl)cc1	2.51 µM (active)

System: not listed separately
Test: Confirmation and Secondary Assay for Modulators of Hemoglobin Beta Chain Splicing at IVS2 654 locus (AID 910);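 also: per-well total GFP intensity by laser scanning cytometry after 2-day treatment; % of control where 0% means no effect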
Conditions: HeLa EGFP-654 splicing reporter, GFP fluorescence, 48 h; series mostly up to 46.1 µM; activation (splicing correction): at the top concentration
Method in brief: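 HeLa cells stably carrying EGFP interrupted by mutant beta-globin IVS2-654 intron (CMV-driven) were treated with compound for 2 days at 37C; corrected splicing was scored as total peak GFP intensity per well (488 nm excitation, 500-520 nm emission).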

SMILES	activation (splicing correction)
CC(C(=O)O)c1ccc(N2Cc3ccccc3C2=O)cc1 (configuration not stated)	3.16%
CC1=C(/C=C/C(C)=C/C=C/C(C)=C/CO)C(C)(C)CCC1	8.01%
NC(=O)c1ncn(C2OC(CO)C(O)C2O)n1 (configuration not stated)	-0.861% [at 38.3 µM]
C[C@@H]1CCC2[C@@H](C)[C@@H](O)O[C@@H]3O[C@@]4(C)CC[C@@H]1[C@@]23OO4 (some centres not stated)	-2.62% [at 38.3 µM]
Nc1c(Br)cc(Br)cc1CNC1CCC(O)CC1 (configuration not stated)	-3.83%
CCCC(=O)Nc1ncnc2c1ncn2C1OC2COP(=O)(O)OC2C1OC(=O)CCC (configuration not stated)	10.1%
C=CCSSSCC=C	1.91%
CN1Cc2c(N)cccc2C(c2ccccc2)C1 (configuration not stated)	-1.36%
CCOc1ccc2c(c1)C(C)=CC(C)(C)N2	-1.22% [at 38.3 µM]
CCC(=O)NCCC1CCc2ccc3c(c21)CCO3 (configuration not stated)	0.224%

System: not listed separately
Test: Cell Viability - LYMP2-001 (AID 921);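 also: cells exposed to compound for 24 h at 37 °C; nearly all actives have a fitted effect of over 70% in size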; also: potency is read from the fitted curve at half-maximal effect;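 as to activity change, negative = cytotoxic: 0% = DMSO only and full inhibition = tetraoctylammonium bromide control wells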
Conditions: LYMP2-001 lymphoblastoid cell viability; series mostly up to 92.2 µM; activity change, negative = cytotoxic: at the top concentration
Method in brief: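 Steps: seed 2500 lymphoblastoid cells/well; 5 hr, 37 C; add compound; 24 hr, 37 C; CellTiter-Glo reagent, 30 min room temperature; read luminescence. Concentration-response modeled by Hill equation for AC50.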

SMILES	activity change, negative = cytotoxic	Potency
CCCCCCCC/C=C\CCCCCCCC(=O)O	7.24%	–
CCCCC/C=C\C/C=C\CCCCCCCC(=O)O	-8.46%	–
CC(C)=O	-8.68%	–
CC1=C2[C@@H]([C@H](C)CC[C@H]2/C=C(\C)C(=O)O)[C@H](O)C1	-15.2%	–
IC(I)I	-8.37%	–
Cc1ccccc1	–	inactive
CCOc1ccc2c(c1)C(C)=CC(C)(C)N2	-23.7%	–
O=CCCCC=O	–	15.8 µM (active)

From PubChem BioAssay (NCATS)
